Results reported in PubChem BioAssay (EPA / NIEHS).
Calls of active or inactive are those of the source. Rule for the calls: active = hit-call score of the fitted dose curve at least 0.9, where 1 is the maximum; inactive = score below 0.9.

What follows are compounds tested against Paired box protein Pax-6 (Homo sapiens) (UniProt P26367) (assay: ATG_Pax6_CIS: Attagene CIS-FACTORIAL HepG2 Assay for human Paired Box 6 (PAX6) (AID 2282956)). Conditions: HepG2 CIS-FACTORIAL PAX6 reporter transcription, RNA readout; actives raise or lower the signal.
Sequence of Paired box protein Pax-6 (Homo sapiens) (P26367 whole entry, looked up): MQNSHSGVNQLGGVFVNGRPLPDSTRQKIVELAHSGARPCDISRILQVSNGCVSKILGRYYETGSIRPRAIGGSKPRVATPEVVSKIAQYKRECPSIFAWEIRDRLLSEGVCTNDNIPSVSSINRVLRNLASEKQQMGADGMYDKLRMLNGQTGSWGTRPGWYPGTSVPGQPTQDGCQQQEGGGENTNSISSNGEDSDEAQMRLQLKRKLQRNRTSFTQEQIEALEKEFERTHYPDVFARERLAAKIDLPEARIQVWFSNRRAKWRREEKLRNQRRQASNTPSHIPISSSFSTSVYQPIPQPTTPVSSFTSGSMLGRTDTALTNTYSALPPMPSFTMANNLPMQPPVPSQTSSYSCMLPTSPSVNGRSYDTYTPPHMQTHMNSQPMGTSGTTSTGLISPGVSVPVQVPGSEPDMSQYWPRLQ
Protocol: ATG_CIS is a cell-based, multiplexed-readout assay that uses HepG2, a human liver cell line, with measurements taken at 24 hours after chemical dosing in a 24-well plate.ATG_Pax6_CIS is one of 52 assay component(s) measured or calculated from the ATG_CIS assay. It is designed to make measurements of mRNA induction, a form of inducible reporter, as detected with fluorescence intensity signals by Reverse transcription polymerase chain reaction (RT-PCR) and Capillary electrophoresis technology.Data from the assay component ATG_Pax6_CIS was analyzed into 1 assay endpoint. This assay endpoint, ATG_Pax6_CIS, was analyzed with bidirectional fitting relative to DMSO as the negative control and baseline of activity. Using a type of inducible reporter, measures of mRNA for gain or loss-of-signal activity can be used to understand the reporter gene at the transcription factor-level as they relate to the gene PAX6. Furthermore, this assay endpoint can be referred to as a primary readout, because this assay has produced multiple assay endpoints where this one serves a reporter gene function. To generalize the intended target to other relatable targets, this assay endpoint is annotated to the dna binding intended target family, where the subfamily is paired box protein.
Human liver HepG2 cells are transiently transfected with multiple reporter transcription units (MRTUs) in 6-well plates using FuGene 6 reagent (Roche; 3 ml FuGene/1 mg DNA). The MRTU constructs are regulated by a cis-regulating element (promoter). […] A major difference between the CIS and TRANS system is that in CIS activities of endogenous TFs are measured, whereas the TRANS assay evaluates changes in activities of exogenous, chimeric NR-Gal4 proteins. […] At the end of 24 hour incubation, total RNA was isolated using TriZol reagent (Invitrogen). The isolated RNA is then reverse-transcribed using oligo(dT) primer and Mo-MLV reverse transcriptase (Invitrogen) with DNAse I (Ambion) treatment for 30 min. The one-tenth of the produced cDNA was amplified by PCR using Taq DNA polymerase (Invitrogen) and two reporter sequence-specific primers. The PCR products were fluorescently labeled by primer extension with 6-arboxyfluorescein (6-FAM) 5'-labeled reporter sequence-specific primer (2 min at 95 C, 20 s at 68 C and 10 min at 72 C) and these products were digested with 5U of HpaI (New England Biolabs) for 2h at 37 C. The fragments were purified using Qiaquick PCR columns (Qiagen), analyzed on an ABI 3130xL genetic analyzer (Applied Biosystems) with peak positions identified by using a set of X-rhodamine (ROX)-labeled MapMarker1000 molecular weight standards (BioVentures). The raw capillary electrophoresis data was processed using Attagraph software (Attagene).

| Compound | outcome | AC50 |
| --- | --- | --- |
| CC1(C)O[C@@H]2C[C@H]3[C@@H]4CCC5=CC(=O)C=C[C@]5(C)[C@@]4(F)[C@@H](O)C[C@]3(C)[C@]2(C(=O)CO)O1 | inactive | – |
| CCCCCCCCCCCCCC(=O)OCC(O)CO (stereo not given) | inactive | – |
| CCCCCc1ccco1 | – | 111 µM (active) |
| O=C(O)CCCCCCCCCCCC(=O)O | inactive | – |
| CS(=O)(=O)c1ccc(Cl)cc1 | inactive | – |
| C/C=C(\C)C(=O)OCCc1ccccc1 | inactive | – |
| CCC1CCCCC1 | inactive | – |
| CC1CCC(C(C)C)C(O)C1 (stereo not given) | inactive | – |
| CCC(Cl)C(Cl)C(Cl)CC(Cl)C(Cl)C(C)Cl (stereo not given) | inactive | – |
| OC[C@H]1O[C@@H]2O[C@H]3[C@H](O)[C@@H](O)[C@@H](O[C@H]4[C@H](O)[C@@H](O)[C@@H](O[C@H]5[C@H](O)[C@@H](O)[C@@H](O[C@H]6[C@H](O)[C@@H](O)[C@@H](O[C@H]7[C@H](O)[C@@H](O)[C@@H](O[C@H]8[C@H](O)[C@@H](O)[C@@H](O[C@H]9[C@H](O)[C@@H](O)[C@@H](O[C@H]1[C@H](O)[C@H]2O)O[C@@H]9CO)O[C@@H]8CO)O[C@@H]7CO)O[C@@H]6CO)O[C@@H]5CO)O[C@@H]4CO)O[C@@H]3CO | inactive | – |
| Cc1ccc2c(c1)C(=O)OC2=O | inactive | – |
| CC(C)(C)CC(C)(C)c1ccc(OCCOCC[N+](C)(C)Cc2ccccc2)cc1 | inactive | – |
| CC(C)CCCCCCc1ccc(OCCOCCO)cc1 | inactive | – |
| c1ccc(Oc2ccccc2)cc1 | inactive | – |
| CC(=O)NCCO | inactive | – |
| CCCCC(CC)(CO)CO | inactive | – |
| O=[N+]([O-])c1cccc(Cl)c1 | inactive | – |
| CC(C)(CO)[C@@H](O)C(=O)NCCC(=O)O | inactive | – |
| CCc1ncc(C)[nH]1 | inactive | – |
| CCCCCCC(C)Nc1ccc(Nc2ccccc2)cc1 (stereo not given) | inactive | – |

| Compound | outcome | AC50 |
| --- | --- | --- |
| O=C1c2ccccc2C(=O)c2c(O)ccc(O)c21 | inactive | – |
| COC(=O)c1ccc([N+](=O)[O-])cc1 | inactive | – |
| CS(C)=O | inactive | – |
| COc1cccc(OC)c1O | inactive | – |
| CN(C)CCOc1ccc(/C(=C(/CCCl)c2ccccc2)c2ccccc2)cc1 | inactive | – |
| O=C(O)COCC(=O)O | inactive | – |
| CC(C)Nc1nc(N)nc(Cl)n1 | inactive | – |
| C=C(C)C(=O)OCCOCCOCCOC(=O)C(=C)C | inactive | – |
| COC(CC(C)CCCC(C)(C)O)OC (stereo not given) | inactive | – |
| Nc1ccccc1[N+](=O)[O-] | inactive | – |
| CN(C)C(=O)Nc1ccc(Oc2ccc(Cl)cc2)cc1 | inactive | – |
| c1ccc(CCc2ccccc2)cc1 | inactive | – |
| C1=CC2C3C=CC(C3)C2C1 (stereo not given) | inactive | – |
| CCCCCC(C)=O | inactive | – |
| O=C1OC(=O)c2c(Cl)c(Cl)c(Cl)c(Cl)c21 | inactive | – |
| Nc1c(Cl)cc(Cl)cc1[N+](=O)[O-] | inactive | – |
| C=CC(=C)CCCC(C)(C)OC(C)=O | inactive | – |
| CCOc1ccc(NC(=O)CC(C)=O)cc1 | inactive | – |
| CCCCCCC(CO)CCCC (stereo not given) | inactive | – |
| Cc1cc(=O)oc2cc(N(C)C)ccc12 | inactive | – |
